This note sets out measurements from ChEMBL document CHEMBL2218924, “A broad activity screen in support of a chemogenomic map for kinase signalling research and drug discovery” (Biochem J, 2013).

In experiment [1] the target is Insulin receptor (Homo sapiens) (UniProt P06213). The settings on record: at 10 µM.
Experiment [2] shares this target. Conditions: at 1 µM.
The target is the same in experiment [3]. Conditions: at 10 µM. The source holds these as a separate data set.
The target in experiment [4] is Interleukin-1 receptor-associated kinase 1 (Homo sapiens) (UniProt P51617). Conditions: at 1 µM.
Interleukin-1 receptor-associated kinase 1 (Homo sapiens), sequence (P51617 whole entry, looked up): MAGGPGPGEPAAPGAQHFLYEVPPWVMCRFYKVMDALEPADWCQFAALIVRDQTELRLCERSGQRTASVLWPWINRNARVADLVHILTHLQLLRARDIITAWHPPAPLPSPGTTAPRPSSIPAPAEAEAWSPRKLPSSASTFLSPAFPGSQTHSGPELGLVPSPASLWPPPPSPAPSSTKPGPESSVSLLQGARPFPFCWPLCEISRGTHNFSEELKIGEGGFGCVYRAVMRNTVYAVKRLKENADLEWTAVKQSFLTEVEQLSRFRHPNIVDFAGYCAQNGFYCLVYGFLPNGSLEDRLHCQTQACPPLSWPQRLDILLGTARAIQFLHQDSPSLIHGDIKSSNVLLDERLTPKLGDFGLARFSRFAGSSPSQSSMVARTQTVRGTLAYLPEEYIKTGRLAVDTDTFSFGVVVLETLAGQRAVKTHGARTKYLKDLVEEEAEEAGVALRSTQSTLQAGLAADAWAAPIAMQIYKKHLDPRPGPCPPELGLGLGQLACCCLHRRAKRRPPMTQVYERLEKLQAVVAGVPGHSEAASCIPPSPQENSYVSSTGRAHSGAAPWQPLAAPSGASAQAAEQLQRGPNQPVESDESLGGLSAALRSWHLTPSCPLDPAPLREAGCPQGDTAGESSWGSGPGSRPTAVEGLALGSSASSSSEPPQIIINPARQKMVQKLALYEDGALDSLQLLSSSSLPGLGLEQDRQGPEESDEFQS
For experiment [5] the target is unchanged. The settings on record: at 10 µM.
In experiment [6] the target is T1, Interleukin-1 receptor-associated kinase 4 (Homo sapiens) (UniProt Q9NWZ3).
T1 sequence (whole entry): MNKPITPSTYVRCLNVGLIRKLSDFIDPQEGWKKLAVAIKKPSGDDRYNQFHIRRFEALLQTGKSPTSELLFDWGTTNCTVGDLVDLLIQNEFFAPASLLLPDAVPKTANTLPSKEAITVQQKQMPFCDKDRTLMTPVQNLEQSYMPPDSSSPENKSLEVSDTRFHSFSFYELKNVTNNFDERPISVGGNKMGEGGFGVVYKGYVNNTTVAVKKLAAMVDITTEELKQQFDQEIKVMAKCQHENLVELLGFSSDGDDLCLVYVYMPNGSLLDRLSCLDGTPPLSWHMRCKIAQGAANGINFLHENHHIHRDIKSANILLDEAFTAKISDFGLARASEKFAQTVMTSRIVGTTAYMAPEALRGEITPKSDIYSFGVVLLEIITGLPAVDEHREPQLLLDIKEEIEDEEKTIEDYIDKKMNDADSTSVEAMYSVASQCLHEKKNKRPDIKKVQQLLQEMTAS
Conditions: at 1 µM.

In experiment [7] the target is T1, Interleukin-1 receptor-associated kinase 4 (Homo sapiens). Conditions: at 10 µM.
Experiment [8] addresses T2, Tyrosine-protein kinase ITK/TSK (Homo sapiens) (UniProt Q08881).
T2 sequence (whole entry): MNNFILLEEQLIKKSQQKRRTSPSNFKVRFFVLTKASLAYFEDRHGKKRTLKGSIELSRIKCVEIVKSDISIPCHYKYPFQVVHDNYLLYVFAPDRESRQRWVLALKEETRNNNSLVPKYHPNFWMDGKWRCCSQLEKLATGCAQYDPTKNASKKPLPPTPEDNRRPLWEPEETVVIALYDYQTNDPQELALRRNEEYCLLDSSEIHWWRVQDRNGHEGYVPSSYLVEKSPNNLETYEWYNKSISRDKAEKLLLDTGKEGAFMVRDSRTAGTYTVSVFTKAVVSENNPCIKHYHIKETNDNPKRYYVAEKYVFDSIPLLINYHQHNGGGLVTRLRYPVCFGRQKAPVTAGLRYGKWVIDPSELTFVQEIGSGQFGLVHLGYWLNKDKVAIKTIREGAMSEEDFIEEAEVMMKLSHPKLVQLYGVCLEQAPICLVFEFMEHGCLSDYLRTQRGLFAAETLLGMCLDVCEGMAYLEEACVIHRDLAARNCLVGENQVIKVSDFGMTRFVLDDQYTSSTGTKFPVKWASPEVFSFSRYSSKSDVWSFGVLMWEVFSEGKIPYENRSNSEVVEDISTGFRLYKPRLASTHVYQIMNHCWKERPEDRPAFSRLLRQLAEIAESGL
Conditions: at 1 µM.

Experiment [9] deals with T2, Tyrosine-protein kinase ITK/TSK (Homo sapiens). Conditions: at 10 µM.
The target of experiment [10] is Mitogen-activated protein kinase 9 (Homo sapiens) (UniProt P45984). Conditions: at 1 µM.
The target is the same in experiment [11]. The settings on record: at 10 µM.
Experiment [12] has as its target Mitogen-activated protein kinase 10 (Homo sapiens) (UniProt P53779). Conditions: at 1 µM.
Experiment [13] deals with Tyrosine-protein kinase JAK2 (Homo sapiens) (UniProt O60674). Conditions: at 1 µM.
Tyrosine-protein kinase JAK2 (Homo sapiens), sequence (O60674 whole entry): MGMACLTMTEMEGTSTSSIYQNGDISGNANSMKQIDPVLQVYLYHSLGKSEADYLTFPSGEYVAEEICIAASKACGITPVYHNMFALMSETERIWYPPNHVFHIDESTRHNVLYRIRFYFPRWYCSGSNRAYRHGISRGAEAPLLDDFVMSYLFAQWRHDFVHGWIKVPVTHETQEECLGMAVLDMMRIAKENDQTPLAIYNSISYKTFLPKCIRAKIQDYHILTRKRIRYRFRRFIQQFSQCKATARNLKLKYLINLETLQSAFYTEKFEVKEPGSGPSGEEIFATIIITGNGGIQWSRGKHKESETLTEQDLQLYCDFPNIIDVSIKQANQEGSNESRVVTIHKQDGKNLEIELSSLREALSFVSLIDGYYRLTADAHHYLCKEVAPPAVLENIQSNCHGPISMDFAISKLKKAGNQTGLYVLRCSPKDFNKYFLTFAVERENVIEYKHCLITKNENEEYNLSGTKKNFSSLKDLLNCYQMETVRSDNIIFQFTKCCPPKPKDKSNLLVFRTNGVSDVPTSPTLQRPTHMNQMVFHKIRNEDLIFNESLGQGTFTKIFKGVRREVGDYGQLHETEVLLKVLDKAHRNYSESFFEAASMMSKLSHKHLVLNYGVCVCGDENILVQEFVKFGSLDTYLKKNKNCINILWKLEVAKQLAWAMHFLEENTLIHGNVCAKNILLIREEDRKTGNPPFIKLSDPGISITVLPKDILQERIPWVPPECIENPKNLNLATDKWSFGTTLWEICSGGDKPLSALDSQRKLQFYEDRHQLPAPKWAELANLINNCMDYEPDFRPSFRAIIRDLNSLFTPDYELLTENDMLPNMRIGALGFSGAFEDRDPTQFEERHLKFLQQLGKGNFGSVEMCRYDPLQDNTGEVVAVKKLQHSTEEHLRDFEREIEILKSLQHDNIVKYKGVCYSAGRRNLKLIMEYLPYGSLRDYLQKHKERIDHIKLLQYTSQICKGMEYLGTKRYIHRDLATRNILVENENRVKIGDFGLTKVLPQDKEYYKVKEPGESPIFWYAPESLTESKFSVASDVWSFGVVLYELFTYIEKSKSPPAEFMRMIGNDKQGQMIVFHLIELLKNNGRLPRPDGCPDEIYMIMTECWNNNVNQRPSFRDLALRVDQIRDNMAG
The target is the same in experiment [14]. Conditions: at 10 µM.
The target in experiment [15] is T3, Tyrosine-protein kinase JAK3 (Homo sapiens) (UniProt P52333).
T3 sequence (whole entry): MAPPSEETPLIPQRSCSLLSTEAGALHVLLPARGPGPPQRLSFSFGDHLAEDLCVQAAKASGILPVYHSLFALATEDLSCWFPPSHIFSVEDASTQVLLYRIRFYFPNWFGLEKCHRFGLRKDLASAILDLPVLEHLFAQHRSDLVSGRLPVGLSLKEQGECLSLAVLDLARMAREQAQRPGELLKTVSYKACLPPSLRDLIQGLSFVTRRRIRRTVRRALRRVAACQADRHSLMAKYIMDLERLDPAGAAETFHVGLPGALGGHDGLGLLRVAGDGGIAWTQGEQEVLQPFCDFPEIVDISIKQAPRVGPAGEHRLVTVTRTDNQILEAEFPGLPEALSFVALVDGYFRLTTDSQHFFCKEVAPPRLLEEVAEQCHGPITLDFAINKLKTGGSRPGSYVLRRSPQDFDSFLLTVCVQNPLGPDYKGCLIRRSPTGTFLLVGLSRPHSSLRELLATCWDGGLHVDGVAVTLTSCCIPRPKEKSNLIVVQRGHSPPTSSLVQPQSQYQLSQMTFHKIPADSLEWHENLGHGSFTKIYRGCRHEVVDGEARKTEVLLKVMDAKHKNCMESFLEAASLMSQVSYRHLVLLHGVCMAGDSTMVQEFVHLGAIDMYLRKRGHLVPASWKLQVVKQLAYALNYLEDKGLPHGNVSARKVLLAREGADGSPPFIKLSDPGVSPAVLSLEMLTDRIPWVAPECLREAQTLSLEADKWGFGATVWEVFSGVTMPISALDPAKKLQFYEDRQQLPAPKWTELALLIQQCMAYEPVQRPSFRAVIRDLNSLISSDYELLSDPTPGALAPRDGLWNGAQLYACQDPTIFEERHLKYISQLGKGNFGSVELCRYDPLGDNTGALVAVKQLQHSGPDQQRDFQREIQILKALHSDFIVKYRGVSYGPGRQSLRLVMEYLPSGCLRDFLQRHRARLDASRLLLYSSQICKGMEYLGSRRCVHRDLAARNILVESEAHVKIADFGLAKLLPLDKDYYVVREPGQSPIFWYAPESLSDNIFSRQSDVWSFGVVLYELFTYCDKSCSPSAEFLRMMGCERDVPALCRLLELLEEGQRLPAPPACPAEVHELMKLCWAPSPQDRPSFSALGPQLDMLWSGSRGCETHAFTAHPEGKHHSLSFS
The settings on record: at 1 µM.

In experiment [16] the target is T3, Tyrosine-protein kinase JAK3 (Homo sapiens). Conditions: at 10 µM.
The target in experiment [17] is Mitogen-activated protein kinase 8 (Homo sapiens) (UniProt P45983). Conditions: at 1 µM.
Mitogen-activated protein kinase 8 (Homo sapiens), sequence (P45983 whole entry): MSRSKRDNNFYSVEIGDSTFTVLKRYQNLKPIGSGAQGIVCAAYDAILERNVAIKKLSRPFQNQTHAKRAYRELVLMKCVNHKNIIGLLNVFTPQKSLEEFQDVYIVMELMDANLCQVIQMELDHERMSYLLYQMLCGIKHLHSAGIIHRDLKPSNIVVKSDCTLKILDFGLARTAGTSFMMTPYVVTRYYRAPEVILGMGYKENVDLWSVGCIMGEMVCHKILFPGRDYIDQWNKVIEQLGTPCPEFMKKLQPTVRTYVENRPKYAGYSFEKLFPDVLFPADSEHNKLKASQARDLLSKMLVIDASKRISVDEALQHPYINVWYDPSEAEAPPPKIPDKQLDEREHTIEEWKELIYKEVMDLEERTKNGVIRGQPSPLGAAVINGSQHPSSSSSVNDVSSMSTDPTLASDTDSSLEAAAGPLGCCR
Experiment [18] has the same target. Conditions: at 10 µM.
The target of experiment [19] is Insulin receptor-related protein (Homo sapiens) (UniProt P14616). The settings on record: at 1 µM.
Insulin receptor-related protein (Homo sapiens), sequence (P14616 27-742 limits assumed): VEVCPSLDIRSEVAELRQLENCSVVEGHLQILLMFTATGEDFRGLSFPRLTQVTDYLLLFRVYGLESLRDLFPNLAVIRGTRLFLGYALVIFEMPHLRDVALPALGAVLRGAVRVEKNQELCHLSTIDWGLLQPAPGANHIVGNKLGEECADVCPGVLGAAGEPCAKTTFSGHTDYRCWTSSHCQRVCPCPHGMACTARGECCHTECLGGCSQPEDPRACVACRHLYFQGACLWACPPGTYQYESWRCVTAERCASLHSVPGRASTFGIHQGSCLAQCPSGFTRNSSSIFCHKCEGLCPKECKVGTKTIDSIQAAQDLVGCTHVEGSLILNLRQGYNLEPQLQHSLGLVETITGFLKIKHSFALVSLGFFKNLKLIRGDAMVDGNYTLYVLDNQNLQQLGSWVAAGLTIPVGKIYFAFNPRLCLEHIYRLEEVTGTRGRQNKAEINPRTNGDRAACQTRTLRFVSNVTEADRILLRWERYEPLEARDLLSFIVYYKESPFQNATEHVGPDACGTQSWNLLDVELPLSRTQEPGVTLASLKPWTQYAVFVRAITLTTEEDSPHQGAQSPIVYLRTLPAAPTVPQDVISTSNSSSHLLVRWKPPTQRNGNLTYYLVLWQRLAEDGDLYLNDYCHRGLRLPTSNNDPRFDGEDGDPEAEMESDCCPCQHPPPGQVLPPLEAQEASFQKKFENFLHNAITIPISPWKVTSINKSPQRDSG
Insulin receptor-related protein (Homo sapiens), sequence (P14616 747-1297 limits assumed): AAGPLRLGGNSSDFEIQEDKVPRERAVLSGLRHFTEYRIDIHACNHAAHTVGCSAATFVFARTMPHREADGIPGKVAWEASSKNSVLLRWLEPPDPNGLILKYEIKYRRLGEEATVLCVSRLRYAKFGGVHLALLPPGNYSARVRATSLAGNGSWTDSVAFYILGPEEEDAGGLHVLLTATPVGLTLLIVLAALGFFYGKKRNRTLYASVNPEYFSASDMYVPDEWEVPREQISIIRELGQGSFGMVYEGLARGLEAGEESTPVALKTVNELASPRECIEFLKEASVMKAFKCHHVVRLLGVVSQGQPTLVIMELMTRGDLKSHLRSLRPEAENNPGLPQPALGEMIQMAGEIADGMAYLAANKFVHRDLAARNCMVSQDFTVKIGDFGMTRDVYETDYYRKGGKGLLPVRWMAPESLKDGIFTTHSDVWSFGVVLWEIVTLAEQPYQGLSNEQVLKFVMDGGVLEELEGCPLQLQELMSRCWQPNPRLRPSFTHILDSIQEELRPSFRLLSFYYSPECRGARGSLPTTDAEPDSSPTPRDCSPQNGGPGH
Experiment [20] has the same target. Conditions: at 10 µM.

Insulin receptor (Homo sapiens), sequence (P06213 28-758 limits assumed): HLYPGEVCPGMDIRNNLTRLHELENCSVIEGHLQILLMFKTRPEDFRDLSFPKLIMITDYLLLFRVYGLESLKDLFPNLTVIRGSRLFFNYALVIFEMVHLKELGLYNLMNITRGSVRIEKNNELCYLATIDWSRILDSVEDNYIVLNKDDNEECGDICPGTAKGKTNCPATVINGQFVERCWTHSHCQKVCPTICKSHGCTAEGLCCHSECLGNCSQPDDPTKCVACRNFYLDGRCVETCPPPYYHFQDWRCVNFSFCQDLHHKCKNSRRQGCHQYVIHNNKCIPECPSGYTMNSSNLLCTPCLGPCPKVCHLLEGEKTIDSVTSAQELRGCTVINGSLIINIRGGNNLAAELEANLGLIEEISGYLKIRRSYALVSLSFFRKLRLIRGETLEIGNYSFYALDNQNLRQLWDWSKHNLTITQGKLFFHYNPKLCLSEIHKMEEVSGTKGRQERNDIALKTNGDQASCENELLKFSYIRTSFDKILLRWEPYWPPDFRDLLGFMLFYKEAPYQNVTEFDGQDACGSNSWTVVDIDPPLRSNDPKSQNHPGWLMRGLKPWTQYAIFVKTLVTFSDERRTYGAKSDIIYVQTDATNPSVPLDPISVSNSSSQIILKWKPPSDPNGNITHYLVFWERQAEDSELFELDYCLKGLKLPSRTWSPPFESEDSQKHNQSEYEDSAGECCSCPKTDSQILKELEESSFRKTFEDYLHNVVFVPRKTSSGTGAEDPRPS
Insulin receptor (Homo sapiens), sequence (P06213 763-1382 limits assumed): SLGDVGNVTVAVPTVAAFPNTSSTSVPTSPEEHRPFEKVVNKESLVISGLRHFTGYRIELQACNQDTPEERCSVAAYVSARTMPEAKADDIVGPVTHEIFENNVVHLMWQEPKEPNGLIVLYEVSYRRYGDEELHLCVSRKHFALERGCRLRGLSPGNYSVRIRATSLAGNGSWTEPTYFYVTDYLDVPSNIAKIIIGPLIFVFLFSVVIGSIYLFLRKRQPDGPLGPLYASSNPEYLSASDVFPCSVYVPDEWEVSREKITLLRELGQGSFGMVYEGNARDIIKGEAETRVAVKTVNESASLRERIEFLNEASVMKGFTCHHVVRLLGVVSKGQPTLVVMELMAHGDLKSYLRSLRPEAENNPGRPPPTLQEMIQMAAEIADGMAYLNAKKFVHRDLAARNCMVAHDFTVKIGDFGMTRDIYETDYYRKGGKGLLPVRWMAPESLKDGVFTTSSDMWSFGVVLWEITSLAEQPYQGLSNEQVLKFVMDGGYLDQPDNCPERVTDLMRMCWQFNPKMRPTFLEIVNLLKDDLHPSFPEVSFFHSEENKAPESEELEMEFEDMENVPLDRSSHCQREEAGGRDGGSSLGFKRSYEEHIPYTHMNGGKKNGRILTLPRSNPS

On to `O=C1NC(=O)C(c2cn(CCCO)c3ncccc23)=C1c1cnccn1`, for which the residual activity was found to be 96% in experiment [1]; 94% in experiment [2]; 92% in experiment [3]; 98% in [4]; 98% in experiment [5]; 87% in [6]. Besides, the residual activity in [7] was 70%; in [8] it was 94%; in experiment [9], 91%; in [10] it was 96%; in [11], 80%; in experiment [12] it was 89%.
In the case of `O=C(O)/C=C/c1cc(Br)c(Br)c(Br)c1Br`, the residual activity in experiment [1] was 141%; in [2], 100%; in [3], 90%; in [4] it was 101%; in experiment [5] it was 68%; in experiment [7], 94%. Moreover, the residual activity in [13] is 87%; in [14], 58%; in experiment [15], 102%; in [16], 34%; in experiment [17], 108%; in experiment [18], 72%. Further, the results for the residual activity in experiment [10], in [11] and in experiment [12] were 100%, 72% and 99%, respectively.
In the case of `NC(=O)Nc1sc(-c2ccc(F)cc2)cc1C(N)=O`, the residual activity in experiment [4] came to 84%; in experiment [5] it was 49%; in [6] it was 46%; in experiment [7], 9%; in experiment [19] it was 69%; in experiment [20] it was 3%. Besides, the residual activity came out at 22% in experiment [8]; 1% in experiment [9]; 4% in experiment [13]; 0% in [14]; 42% in experiment [15]; 5% in experiment [16]. In addition, the residual activity came to 94% in [17]; 52% in experiment [18]; 84% in experiment [10]; 67% in [11]; 60% in experiment [12].
In the case of `CC(C)[C@H](CO)Nc1nc(Nc2cc(N)cc(Cl)c2)c2ncn(C(C)C)c2n1`, the residual activity in experiment [1] stood at 50%; in experiment [2], 55%; in experiment [3] it was 6%; in experiment [4] it was 94%; in experiment [5], 49%; in experiment [6], 39%. In addition, the residual activity in [7] was determined as 7%; in [16], 87%; in experiment [12], 82%.
With `Nc1ncnc2c1c(-c1ccc(Oc3ccccc3)cc1)cn2C1CCCC1`, the residual activity in experiment [1] stood at 109%; in experiment [2], 90%; in experiment [3], 50%; in experiment [4], 83%; in experiment [5], 74%; in [6], 94%. Besides, the residual activity in experiment [19] was found to be 114%; in experiment [20], 15%; in experiment [8], 58%; in [9], 4%; in experiment [13], 96%; in experiment [14] it was 124%. Further, the residual activity in [15] was 91%; in experiment [16] it was 65%; in experiment [17] it was 100%; in [18] it was 64%; in [10], 104%; in [11] it was 92%. The residual activity in experiment [12] came out at 77%.
As to `NCCNc1ncc(C(N)=O)c(Nc2cccc(C(F)(F)F)c2)n1`, the residual activity came out at 77% in experiment [1]; 74% in [2]; 34% in [3]; 51% in experiment [7]; 142% in experiment [19]; 55% in [20]. Moreover, the residual activity in experiment [15] turned out to be 116%; in [16], 106%; in [10] it was 103%; in experiment [11], 76%; in [12], 79%.
Turning to `CSc1nc(-c2ccc(F)cc2)c(-c2ccnc(NC(C)c3ccccc3)c2)[nH]1` (centres undefined), the residual activity in experiment [1] stood at 93%; in experiment [2], 102%; in experiment [3], 98%; in [6], 23%; in experiment [7], 13%; in experiment [20], 73%. Moreover, the residual activity was 70% in experiment [8]; 53% in [9]; 90% in experiment [17]; 32% in [18]; 39% in [10]; -6% in experiment [11]. Further, in [12], the residual activity turned out to be 4%.
As to `CN([C@@H](Cc1ccc(OS(=O)(=O)c2cccc3cnccc23)cc1)C(=O)N1CCN(c2ccccc2)CC1)S(=O)(=O)c1cccc2cnccc12`, the residual activity in experiment [1] is 84%; in experiment [16] it was 83%; in experiment [10], 114%; in experiment [11] it was 114%; in [12] it was 76%.
With `N#Cc1c(NC(=O)c2cccc3ccccc23)sc2c1CCCC2`, the residual activity in [3] came out at 92%; in [4] it was 94%; in experiment [5] it was 95%; in [6], 96%; in experiment [7], 72%; in experiment [20] it was 72%. Also, the residual activity in [14] stood at 92%; in experiment [10], 58%; in experiment [11], 74%; in experiment [12] it was 8%.
`O=C(NC(NC(=S)Nc1ccc(F)c([N+](=O)[O-])c1)C(Cl)(Cl)Cl)C(c1ccccc1)c1ccccc1` (centres undefined): the residual activity amounted to 96% in experiment [1]; 98% in experiment [2]; 93% in [3]; 126% in experiment [19]; 78% in experiment [16]; 102% in experiment [18]. Besides, the residual activity in experiment [12] was 92%.
For `N#C/C(=C1/Nc2ccccc2S1)c1ccnc(NCCc2cccnc2)n1`, the residual activity was determined as 137% in [1]; 98% in experiment [2]; 83% in experiment [3]; 80% in [4]; 70% in experiment [5]; 80% in [6]. The residual activity stood at 31% in experiment [7]; 132% in [19]; 63% in experiment [20]; 95% in experiment [15]; 48% in experiment [16]; 67% in [17]. For the same compound, the residual activity in experiment [18] was determined as 55%.
For `CCOC(=O)c1c(C)[nH]c(/C=C2\C(=O)Nc3ccccc32)c1C`, the residual activity is 96% in experiment [1]; 84% in [2]; 93% in experiment [3]; 94% in [4]; 99% in experiment [5]; 97% in [6]. Besides, the residual activity in [7] is 49%; in experiment [19], 93%; in experiment [20] it was 81%; in [8] it was 79%; in experiment [9] it was 99%; in experiment [13] it was 92%. Further, in experiment [14], the residual activity was 100%.
Regarding `N#C/C(=C\c1ccc(O)c(O)c1)C(=O)NCc1ccccc1`, the residual activity stood at 89% in experiment [1]; 100% in experiment [2]; 85% in experiment [3]; 81% in experiment [5]; 100% in experiment [7]; 88% in experiment [19]. Further, the residual activity in [20] amounted to 85%; in experiment [8], 104%; in [9], 104%.
As to `O=c1cc(N2CCOCC2)oc2c1ccc1ccccc12`, the residual activity came out at 91% in experiment [1]; 103% in experiment [2]; 97% in [3]; 83% in experiment [4]; 88% in experiment [5]; 96% in [6]. Also, the residual activity came out at 88% in experiment [7]; 98% in [20]; 96% in experiment [8]; 94% in experiment [9]; 100% in experiment [15]; 108% in experiment [16]. The residual activity came out at 103% in experiment [17], 87% in experiment [18], 110% in experiment [10] and 97% in experiment [11].
